Sampled rows, rich in hits. Any-hit rate of the full collection: about 19%.
ELG1 repair inh: inhibitors of ELG1-dependent DNA repair in HEK293T cells. hit rate 2.3% among 330,000. AID 504467. HEK293T ELG1-luciferase reporter, luminescence, 16 h; DNA damage induced by 5-fluorouridine. Potency, µM (top dose mostly 46.1 µM), for the others: at the highest dose activity change, negative = inhibition, usual class: inhibitors; note: potency is the fitted concentration of half-maximal effect; nearly all actives have a fitted effect of over 55% in size
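5-Fluorouridine DNA damage + compound/DMSO, 2,000 cells/well, 16 h, 37 °C/5% CO2. ONE-Glo, 30 min RT, luminescence. Readout = decrease in reporter signal.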
TDP1 cell CPT: growth inhibition of DT40 Tdp1-/-;hTDP1 cells with camptothecin (screen for TDP1 inhibitors). chicken DT40 Tdp1-/-;hTDP1 cells + 20 nM CPT, ATP luminescence, 48 h. Potency, µM (titrated, usually from 46.2 µM), without a hit: at the top dose activity change, negative = growth inhibition, usual class: inhibitors. hit rate 12% among 420,000; note: potency is the fitted concentration of half-maximal effect; nearly all actives have a fitted effect of over 55% in size
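Cell growth measured by CellTiter-Glo luminescence after a minimum 48 h, 37 C compound exposure with 20 nM CPT in Tdp1-knockout DT40 cells stably expressing hTDP1, seeded 400/well; qHTS titration format.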
TDP1 cell noCPT: qHTS for Inhibitors of human tyrosyl-DNA phosphodiesterase 1 (TDP1): qHTS in cells in absence of CPT; DT40 Tdp1-/- hTDP1 cells, no CPT, ATP luminescence, 48 h; Potency, µM (highest dose often 46.2 µM), for the others: at the highest dose activity change, negative = growth inhibition, hits mostly inhibitors; hit rate 15% among 420,000; AID 686978, 2013; note: potency is the fitted concentration of half-maximal effect; nearly all actives have a fitted effect of over 55% in size
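Chicken DT40 Tdp1-/- cells complemented with human TDP1, screened without camptothecin (DMSO vehicle only), 400 cells/well. Compounds pin-transferred, cells incubated at 37 °C for at least 48 hr. Growth read as ATP-dependent luminescence (CellTiter-Glo, 30 min at RT).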
Giardia kill: kills Giardia lamblia. Giardia lamblia trophozoite viability. activity change, % at 7.66 µM, hits read low. hit rate 0.15% among 340,000. AID 540267; in the data active = activity change below about -80%; inconclusive = between about -30% and that limit;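 note: parasites exposed to compound for two days anaerobically before the ATP read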
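Anaerobic 48 hrs incubation at 37 deg C of 100 trophozoites/well with test compounds; ATPLite 1-Step luminescence, 15-30 min RT, reports cellular ATP as viability.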
IL-1B inflam inh: blocks inflammasome-driven IL-1 beta release. THP-1 LPS/ATP IL-1B secretion, AlphaLISA, 16 h; active compounds read low. activity change, % at 57.5 µM. hit rate 4.7% among 360,000. AID 743279; in the data active = activity change below about -50%; inconclusive = mostly about -30% to -49%
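Secreted IL-1B measured by AlphaLISA bead assay after 16 h compound exposure of THP-1 cells; compounds (final up to 57.5 uM) added 1 h before LPS (250 ng/mL) and ATP (1.25 mM) stimulation; lower signal means less secretion.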
TDP1 inh: inhibitors of human tyrosyl-DNA phosphodiesterase TDP1. hit rate 0.28% among 350,000. Q9NUW8. recombinant TDP1, AlphaScreen DNA substrate cleavage. AID 485290. Potency, µM (titrated, usually from 130 µM), for the others: at the highest dose activity change, negative = inhibition, most hits filed as inhibitors; note: potency is the fitted concentration of half-maximal effect; nearly all actives have a fitted effect of over 40% in size
Target sequence (Q9NUW8 whole entry, looked up): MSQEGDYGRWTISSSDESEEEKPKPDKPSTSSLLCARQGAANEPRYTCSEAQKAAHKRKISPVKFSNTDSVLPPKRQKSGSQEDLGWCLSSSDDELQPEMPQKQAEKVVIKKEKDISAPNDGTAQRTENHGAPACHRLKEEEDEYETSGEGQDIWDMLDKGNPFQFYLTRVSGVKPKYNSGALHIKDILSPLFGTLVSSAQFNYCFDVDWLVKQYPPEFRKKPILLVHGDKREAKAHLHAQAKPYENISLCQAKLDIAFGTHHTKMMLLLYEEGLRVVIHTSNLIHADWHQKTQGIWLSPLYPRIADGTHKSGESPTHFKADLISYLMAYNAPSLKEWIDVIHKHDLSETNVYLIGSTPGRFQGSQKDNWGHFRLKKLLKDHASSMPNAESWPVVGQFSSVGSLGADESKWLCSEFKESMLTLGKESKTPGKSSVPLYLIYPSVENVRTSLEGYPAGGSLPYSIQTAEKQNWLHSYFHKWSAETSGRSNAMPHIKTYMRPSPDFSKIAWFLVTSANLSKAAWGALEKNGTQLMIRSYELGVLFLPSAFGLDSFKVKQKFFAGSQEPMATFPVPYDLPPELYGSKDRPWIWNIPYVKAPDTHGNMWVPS
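AlphaScreen read-out: signal falls as enzyme removes the 3' tyrosine-FITC from a 5'-biotinylated DNA oligo (15 nM, 5 min, RT). Enzyme was E. coli-made recombinant Tdp1 at 1 nM, exposed to compound for 15 min beforehand; beads 10 ug/ml, 10 min.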
* marks the source's active call; other numbers are inactive results; u = inconclusive; x = not tested or not shown; ! = not active in a repeat; [ ] = another dose, or the depositor's remark. Unless noted, calls come from the whole dose curve; as a rule, active = well fitted curve in the direction sought with a large enough effect; inconclusive = small, poorly fitted or top-dose-only effect, or another doubt; inactive = no such curve, though single readings can be large; an effect the other way counts as inactive or inconclusive. % is set by controls: 0 for no effect and ±100 for the full control effect.

SMILES	ELG1 repair inh	TDP1 cell CPT	TDP1 cell noCPT	Giardia kill	IL-1B inflam inh	TDP1 inh
CCOc1ccc(NC(=O)N(C)CCc2c(C)nn(C)c2C)cc1	x	1.3%	-27.9%	x	x	8.8%
CN(C)Cc1nc2c(c(=O)[nH]1)C(C)(C)Cc1ccccc1-2	-1.2%	-3.3%	10.7%	-4.4	-2.8	-2.3%
Cc1ccccc1OCC(=O)NCC(c1ccc(Cl)cc1)N1CCOCC1 (centres undefined)	x	20.6µM*	16.4µM*	x	x	-7.8%
CC(=O)Nc1ccc(NC(=O)CCCSc2nc3ccccc3[nH]2)cc1	6.1%	3.2%	-5.2%	81.2	11.0	0.0%
CC1CN(CCOCCOc2ccccc2-c2ccccc2)CC(C)O1 (centres undefined)	-11.2%	u	23.1µM*	-10.7	12.8	x
CCN(CC(=O)Nc1cc(Cl)ccc1C)C(=O)CCS(=O)(=O)c1ccc(Cl)cc1	-14.8%	18.4µM*	u	13.2	-29.5	2.9%
CC(C)=CC(=O)Oc1ccc(C(=O)N(C)c2ccccc2I)cc1	x	x	x	36.2	x	3.8%
CN=c1scc(C)n1/N=C/c1ccc(O)cc1	u	u	23.1µM*	-18.3	-12.9	5.2%
Cc1ccc(S(=O)(=O)N2CC3CCC2C3)cc1 (centres undefined)	0.8%	-19.8%	-29.2%	-12.2	0.1	2.0%
COCCn1c(=O)c(CCc2ccccc2)nc2cnc(N3CCN(C)CC3)nc21	x	-15.9%	-21.8%	x	x	x
Cc1cc(C)c2nccc(/C=C/c3ccc(N(C)C)cc3)c2c1	x	11.2µM*	10µM*	x	x	x
COc1ccc(NC(=O)CCn2c(=O)c3cccn3c3cccnc32)c(OC)c1	x	u	14.6µM*	x	x	7.7%
CCCCC12CN3CC(C)(CN(C1)C3c1ccc([N+](=O)[O-])o1)C2=O (centres undefined)	1.2%	-11.3%	-10.6%	u	-1.4	4.1%
COc1ccc(C(O)c2nc(-c3cccc(NC(C)=O)c3)cs2)cc1 (centres undefined)	x	u	u	x	-10.7	x
COc1cccc(CNc2nc3cc(-c4ccccc4C)sc3c(=O)n2C)c1	x	20.6µM*	23.1µM*	x	-7.7	x
Cc1ccc(NC(=O)N2CCCCCC2)c(C)c1	u	-20.8%	-1.9%	12.6	-16.3	4.2%[56.1 µM]
O=C(Nc1cccc(Cl)c1)N1CC2CCCN2c2ccccc21 (centres undefined)	x	u	u	x	x	11.4%
COc1ccc(Cl)cc1C(=O)NCc1nc(-c2cccc(C)c2)no1	x	u	-26.3%	x	x	-4.9%
O=C(Nc1ccc(C(=O)N2CCCC2)cc1)C1CCC1	x	6.4%	-7.9%	-2.1	59.2	x
CCOc1ccc(-c2c(C)nn3c(C)c(C(=O)NCc4ccc(C)o4)cnc23)cc1OCC	x	u	u	x	x	5.8%
Cc1ccc2nc(C(Cl)(Cl)Cl)nc(N/N=C/c3ccc([N+](=O)[O-])cc3)c2c1	x	u	16.4µM*	0.9	22.6	x
CC(=O)N1CCN(S(=O)(=O)c2cccc(C(=O)NC3CCCC(C)C3C)c2)CC1 (centres undefined)	x	-26.1%	u	x	14.0	x
COc1ccc(OCC(=O)N/N=c2\oc3c(OC)cccc3cc2C(N)=O)cc1	18.2%	-7.3%	0.3%	24.1	5.6	5.8%
CN1CCN(C(CNC(=O)C(=O)Nc2ccc(F)cc2F)c2ccc3c(c2)OCO3)CC1 (centres undefined)	x	-11.5%	-23.8%	x	x	8.8%
COc1ccccc1CCC(=O)NNC(=O)c1cccs1	19.6%	6.0%	-17.6%	-15.9	14.2	0.2%
SMILES	ELG1 repair inh	TDP1 cell CPT	TDP1 cell noCPT	Giardia kill	IL-1B inflam inh	TDP1 inh
Cc1ccc(-n2ncc3c(N4CCN(C)CC4)ncnc32)cc1Cl	x	u	20.6µM*	x	x	2.6%
O=C(Nc1ccccc1OC(=O)c1ccccc1)c1ccccc1	x	u	29.1µM*	-1.8	59.5	x
Cc1ccc(NC(=O)CN2C(=O)C(C)(C)c3ccccc32)cc1	x	1.1%	u	x	x	-4.4%
COc1ccc(CCN2CCCC(CN(C)Cc3cc(OC)c(OC)c(OC)c3)C2)cc1 (centres undefined)	-15.5%	20.6µM*	16.4µM*	17.9	-14.0	x
CN(C)Cc1nc2c(c(=O)[nH]1)C1(CCCCC1)Cc1ccccc1-2	-21.3%	18.4µM*	23.1µM*	13.0	-8.1	4.4%
Cc1cc(C(=O)CSc2nc3ccccc3[nH]2)c(C)n1Cc1ccco1	u	8.2µM*	5.8µM*	3.7	-18.3	11.3%
CCCCOc1ccc(C(=O)OC2CC(C)N(C)CC2C)cc1 (centres undefined)	27.1%	u	16.4µM*	-6.1	-53.6*	2.1%
CCOC(=O)C1CCN(C2=NC(=O)/C(=C/c3ccccc3OC)S2)CC1	1.4%	u	-5.7%	2.5	15.3	x
CC(C)CCn1c(CN2CCN(Cc3ccccc3)CC2)nc2c1c(=O)n(C)c(=O)n2C	u	u	16.4µM*	-2.0	-0.1	4.2%
O=C(C(=O)N1CCCC1)c1c(-c2ccccc2)[nH]c2ccccc12	10.1%	-16.7%	-22.0%	-9.7	10.2	x
CCOc1ccc(NC(=O)NC(C)CC)cc1 (centres undefined)	u	u	18.4µM*	6.8	-17.9	-2.7%
CCCCC(O)(c1ccc(OC)cc1)C(CN1CCOCC1)c1ccccc1 (centres undefined)	u	18.4µM*	23.1µM*	17.4	u	x
C/C(=C(\CCO)SS/C(CCO)=C(\C)N(C=O)Cc1cnc(C)nc1N)N(C=O)Cc1cnc(C)nc1N	x	3.3%	-5.8%	x	x	x
O=C(Nc1ncc(Br)s1)C(Cc1ccccc1)n1cccc1 (centres undefined)	u	u	u	-7.7	23.5	9.2%
Cc1onc(-c2ccccc2)c1C(=O)NC(=S)NNC(=O)c1ccc(O)cc1O	u	4.11µM*	4.61µM*	3.2	30.9	8.0%
COc1ccc(S(=O)(=O)c2nnn(-c3cccc(Cl)c3)c2N)cc1	-23.3%	11.6µM*	20.6µM*!	2.2	16.4	0.0%
